Several values for one entry are separate records, joined by “and”; a condition that tells them apart may be missing. Equal entries are not always repeated. For some of these results: Entries with a potency or affinity are not part of this list. Activity calls are given as the source filed them.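 How the source made its calls, unless noted: active means thallium flux through the channel raised or lowered by more than 3 SD from vehicle-only wells, actives on both sides; inactive means the rest.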
Columns and labels:
[1] = liver-stage malaria parasite growth inhibition, primary screen, cell-based, HepG2, luciferase luminescence, HepG2 viability (AID 624349; in the data active means parasite load remaining mostly below about 12%, no sharp cut-off; inactive means mostly above about 10%;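 further: 100% = mean of DMSO negative control wells on the same plate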); settings: P. berghei liver stage in HepG2, luciferase luminescence, concentration not given here; parasite load remaining: stronger effect = lower value; viability: measured here: HepG2 viability without parasites
[2] = Cy5 fluorescence interference with SSB-bound oligo, artefact control for HCV NS3 helicase inhibitor project, biochemical, NIH Clinical Collection, E. coli SSB (AID 743268; call rule not given here)
[3] = modulation of C. elegans fzo-1 (AID 1259413; call rule not given here;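 further: fzo-1 mutant C. elegans worms in liquid wells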); settings: C. elegans fzo-1 modulator screen, mean read-out; stronger effect = higher value
[4] = viability rescue of complex I mutant cybrids, primary screen, cell-based, galactose medium, ATP luminescence (AID 1645843;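 active means z-score of at least 1.8 in each of two replicates, scored against plate mean and spread of sample wells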;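 further: positive z means more ATP and so rescue of galactose-driven cybrid death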); settings: complex I mutant cybrid cells, 72 h, stronger effect = higher value
F380Y/beta1 = assay: modulators of BK channel variants, profiling panel, selectivity assay, cell-based, U2OS BacMam, thallium flux, beta subunits (AID 1259406); settings: at 30 µM;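 further: initial slope of Thallos dye fluorescence rise after thallium is added; log ratio against the mean of 0.3% DMSO vehicle wells on the same plate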
F380Y/beta4 = assay: as above; settings: at 30 µM
R275C = assay: as above; settings: at 30 µM
R275C/beta1 = assay: as above; settings: at 30 µM
R275C/beta2Delta = assay: as above; settings: at 30 µM
R275C/beta4 = assay: as above; settings: at 30 µM
R275C/Slo1WT/beta2 = assay: as above; settings: at 30 µM
[5] = polyglutamine-triggered caspase-3 activation inhibitors, cell-based (AID 1583); settings: polyglutamine-induced caspase-3 activation, cell assay; stronger effect = higher value;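 tested at 10 µM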
[6] = suppressors of polyQ aggregation in yeast, 75Q-TubU reporter (AID 1593); settings: Yeast 75Q polyglutamine aggregation reporter
[7] = rescue of polyQ-huntingtin neuronal dysfunction in worms, whole organism, C. elegans mechanosensory neurons, N-terminal huntingtin (AID 1599); settings: touch response, stronger effect = higher value
[8] = inhibitors of mitochondrial cytochrome c release, biochemical, purified mitochondria (AID 1603); settings: stronger effect = lower value;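 further: mouse liver mitochondria challenged with calcium chloride; signal normalized to the plate average as 100%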
[9] = inhibitors of polyQ protein aggregation (AID 1604); settings: polyglutamine-induced protein aggregation inhibition assay; stronger effect = higher value; tested at 2.5 µM
[10] = enhancers of glutamate uptake in motor neurons, MN-1 cell line (AID 1612); settings: MN-1 motor neuron cells, stronger effect = higher value;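 further: tested at 1 µM final; 0% = mean of DMSO vehicle wells on each plate; positive means more glutamate uptake than control and negative means less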
[11] = suppressors of polyglutamine aggregation in yeast, 75Q-TubH (AID 1616); settings: S. cerevisiae 75Q-TubH polyglutamine aggregation suppression; stronger effect = higher value
[12] = hESC survival regulators, cell-based (AID 493140; call rule not given here;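 further: cells exposed to compounds for four days before counting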); settings: human embryonic stem cell survival screen; stronger effect = higher value
[13] = test system: Hepatitis C virus NS3 helicase; assay: HCV NS3 helicase inhibitors, primary screen, biochemical, fluorescence polarization, LOPAC1280 library (AID 687035; in the data active means inhibition above about 37%); settings: Purified HCV NS3 helicase, Cy5-dT15 ssDNA binding fluorescence polarization; stronger effect = higher value; concentration not given here

CCCCC1=NC2(CCCC2)C(=O)N1Cc1ccc(-c2ccccc2-c2nn[nH]n2)cc1
parasite load remaining [1]: 50.9% (inactive) and 54.9% (inactive) and 98.2% (inactive) | viability [1]: 86.5% and 93.9% and 73.1% | fluorescence ratio [2]: 1.06 (inactive) | mean signal [3]: 269 (inactive) | z-score [4]: 1.65 (inactive) | log fold change Tl+ flux (F380Y/beta1): 0.0995 (active) | log fold change Tl+ flux (F380Y/beta4): 0.0736 (inactive) | log fold change Tl+ flux (R275C): 0.00561 (inactive) | log fold change Tl+ flux (R275C/beta1): 0.109 (active) | log fold change Tl+ flux (R275C/beta2Delta): 0.104 (active) | log fold change Tl+ flux (R275C/beta4): 0.051 (inactive) | log fold change Tl+ flux (R275C/Slo1WT/beta2): 0.0476 (inactive)

Nc1nc(N)c2nc(-c3ccccc3)c(N)nc2n1
inhibition [5]: 13.8% | score [6]: 1.58 | rescue above control [7]: 4.34 | cytochrome c release ratio [8]: 0.47 | inhibition of aggregation [9]: 52.6% | glutamate uptake change [10]: 10.7% | aggregation suppression score [11]: 1.34 | survival [12]: 18.2 (inactive) | inhibition [13]: -2% (inactive) | fluorescence ratio [2]: 1.01 (inactive) | mean signal [3]: 245 (inactive) | z-score [4]: -0.725 (inactive) and 0.27 (inactive) | log fold change Tl+ flux (F380Y/beta1): -0.0403 (inactive) | log fold change Tl+ flux (F380Y/beta4): -0.00497 (inactive) | log fold change Tl+ flux (R275C): -0.00764 (inactive) | log fold change Tl+ flux (R275C/beta1): -0.0258 (inactive) | log fold change Tl+ flux (R275C/beta2Delta): -0.000652 (inactive) | log fold change Tl+ flux (R275C/beta4): -0.0731 (inactive) | log fold change Tl+ flux (R275C/Slo1WT/beta2): 0.0101 (inactive)

CN(C)C(=O)Oc1ccc[n+](C)c1
inhibition [5]: 18.4% | score [6]: 1.37 | rescue above control [7]: -0.24 | cytochrome c release ratio [8]: 0.97 | inhibition of aggregation [9]: 27% | glutamate uptake change [10]: -0.9% | aggregation suppression score [11]: 1.35 | parasite load remaining [1]: 46.4% (inactive) and 38.1% (inactive) and 33.2% (inactive) | viability [1]: 90.6% and 93.2% and 82.1% | inhibition [13]: -1% (inactive) | fluorescence ratio [2]: 1.01 (inactive) | mean signal [3]: 265 (inactive) | z-score [4]: 0.81 (inactive) and 0.62 (inactive) | log fold change Tl+ flux (F380Y/beta1): 0.0465 (inactive) | log fold change Tl+ flux (F380Y/beta4): -0.0469 (inactive) | log fold change Tl+ flux (R275C): -0.0114 (inactive) | log fold change Tl+ flux (R275C/beta1): -0.0401 (inactive) | log fold change Tl+ flux (R275C/beta2Delta): 0.0292 (inactive) | log fold change Tl+ flux (R275C/beta4): -0.0147 (inactive) | log fold change Tl+ flux (R275C/Slo1WT/beta2): 0.0451 (inactive)

CCCNC(=O)NS(=O)(=O)c1ccc(Cl)cc1
inhibition [5]: 10.9% | score [6]: 1.66 | rescue above control [7]: -4.58 | cytochrome c release ratio [8]: 1.77 | inhibition of aggregation [9]: 91% | glutamate uptake change [10]: -12.9% | aggregation suppression score [11]: 1.38 | survival [12]: 13.6 (inactive) | inhibition [13]: -1% (inactive) | fluorescence ratio [2]: 0.93 (inactive) | mean signal [3]: 243 (inactive) | z-score [4]: 0.8 (inactive) and 0.135 (inactive) | log fold change Tl+ flux (F380Y/beta1): 0.0557 (inactive) | log fold change Tl+ flux (F380Y/beta4): 0.0279 (inactive) | log fold change Tl+ flux (R275C): 0.0359 (inactive) | log fold change Tl+ flux (R275C/beta1): 0.0476 (inactive) | log fold change Tl+ flux (R275C/beta2Delta): 0.0638 (inactive) | log fold change Tl+ flux (R275C/beta4): 0.017 (inactive) | log fold change Tl+ flux (R275C/Slo1WT/beta2): -0.0244 (inactive)

CC(=O)Nc1nnc(S(N)(=O)=O)s1
inhibition [5]: 12.8% | score [6]: 1.01 | rescue above control [7]: 21.8 | cytochrome c release ratio [8]: 0.85 | inhibition of aggregation [9]: -6.35% | glutamate uptake change [10]: 5.19% | aggregation suppression score [11]: 1.12 | survival [12]: 10.5 (inactive) | inhibition [13]: -1% (inactive) | fluorescence ratio [2]: 1.01 (inactive) | mean signal [3]: 242 (inactive) | z-score [4]: 0.625 (inactive) and 0.37 (inactive) | log fold change Tl+ flux (F380Y/beta1): 0.0405 (inactive) | log fold change Tl+ flux (F380Y/beta4): 0.0426 (inactive) | log fold change Tl+ flux (R275C): 0.0184 (inactive) | log fold change Tl+ flux (R275C/beta1): -0.00169 (inactive) | log fold change Tl+ flux (R275C/beta2Delta): 0.0403 (inactive) | log fold change Tl+ flux (R275C/beta4): 0.00614 (inactive) | log fold change Tl+ flux (R275C/Slo1WT/beta2): 0.0491 (inactive)

C=C(CC)C(=O)c1ccc(OCC(=O)O)c(Cl)c1Cl
inhibition [5]: 6.66% | score [6]: 0.22 | rescue above control [7]: 6.67 | cytochrome c release ratio [8]: 0.63 | inhibition of aggregation [9]: 30.1% | glutamate uptake change [10]: 5.34% | aggregation suppression score [11]: 0.145 | survival [12]: 25.6 (inactive) | fluorescence ratio [2]: 2.96 (active) | mean signal [3]: 255 (inactive) | z-score [4]: -0.85 (inactive) and -0.03 (inactive) | log fold change Tl+ flux (F380Y/beta1): 0.1 (inactive) | log fold change Tl+ flux (F380Y/beta4): 0.0312 (inactive) | log fold change Tl+ flux (R275C): -0.00646 (inactive) | log fold change Tl+ flux (R275C/beta1): 0.0596 (inactive) | log fold change Tl+ flux (R275C/beta2Delta): 0.0176 (inactive) | log fold change Tl+ flux (R275C/beta4): -0.0645 (inactive) | log fold change Tl+ flux (R275C/Slo1WT/beta2): 0.0108 (inactive)

CSc1ccc2c(c1)N(CCC1CCCCN1C)c1ccccc1S2 (stereo not drawn)
inhibition [5]: 43.3% | score [6]: 0.94 | rescue above control [7]: 0 | cytochrome c release ratio [8]: 0.4 | inhibition of aggregation [9]: 7.32% | glutamate uptake change [10]: -2.39% | aggregation suppression score [11]: 0.91 | survival [12]: 2.08 (inactive) | inhibition [13]: -3% (inactive) | fluorescence ratio [2]: 1.05 (inactive) | mean signal [3]: 275 (inactive) | z-score [4]: -1.38 (inactive) and -1.5 (inactive) and -2.41 (inactive) | log fold change Tl+ flux (F380Y/beta1): 0.338 (active) | log fold change Tl+ flux (F380Y/beta4): 0.259 (active) | log fold change Tl+ flux (R275C): -0.424 (active) | log fold change Tl+ flux (R275C/beta1): 0.517 (active) | log fold change Tl+ flux (R275C/beta2Delta): -0.136 (active) | log fold change Tl+ flux (R275C/beta4): 0.753 (active) | log fold change Tl+ flux (R275C/Slo1WT/beta2): -0.146 (active)

CCCCNC(=O)NS(=O)(=O)c1ccc(C)cc1
inhibition [5]: -1.59% | score [6]: 1.02 | rescue above control [7]: -3.14 | cytochrome c release ratio [8]: 0.7 | inhibition of aggregation [9]: 52.6% | glutamate uptake change [10]: -18.9% | aggregation suppression score [11]: 0.871 | survival [12]: 25.3 (inactive) | inhibition [13]: -5% (inactive) | mean signal [3]: 261 (inactive) | z-score [4]: 0.82 (inactive) and -0.58 (inactive) and 0.93 (inactive) | log fold change Tl+ flux (F380Y/beta1): 0.0157 (inactive) | log fold change Tl+ flux (F380Y/beta4): 0.00157 (inactive) | log fold change Tl+ flux (R275C): -0.0266 (inactive) | log fold change Tl+ flux (R275C/beta1): -0.0147 (inactive) | log fold change Tl+ flux (R275C/beta2Delta): 0.0266 (inactive) | log fold change Tl+ flux (R275C/beta4): -0.00534 (inactive) | log fold change Tl+ flux (R275C/Slo1WT/beta2): -0.00827 (inactive)

CCN(CC)CCOC(=O)C1(C2CCCCC2)CCCCC1
inhibition [5]: -0.16% | score [6]: 0.92 | rescue above control [7]: 8.2 | cytochrome c release ratio [8]: 0.58 | inhibition of aggregation [9]: 78.3% | glutamate uptake change [10]: -7.11% | aggregation suppression score [11]: 1.04 | survival [12]: 16.2 (inactive) | inhibition [13]: -4% (inactive) | fluorescence ratio [2]: 1.01 (inactive) | mean signal [3]: 236 (inactive) | z-score [4]: -0.95 (inactive) and -0.895 (inactive) and -2.66 (inactive) | log fold change Tl+ flux (F380Y/beta1): -0.0697 (inactive) | log fold change Tl+ flux (F380Y/beta4): -0.0157 (inactive) | log fold change Tl+ flux (R275C): -0.00463 (inactive) | log fold change Tl+ flux (R275C/beta1): 0.0871 (inactive) | log fold change Tl+ flux (R275C/beta2Delta): 0.0332 (inactive) | log fold change Tl+ flux (R275C/beta4): 0.0991 (inactive) | log fold change Tl+ flux (R275C/Slo1WT/beta2): 0.00259 (inactive)

— PubChem BioAssay
